# A number with no mark means an inactive call. Inconclusive results are not listed. Where a call stands in place of a potency, no number is given. Calls of active or inactive are those of the source. Unless noted, calls come from the whole dose curve.
# Columns and labels:
# [1] = Nuclear factor erythroid 2-related factor 2/antioxidant responsive element (Nrf2/ARE) small molecule agonists: qHTS cell viability counter screen in human keratinocytes (AID 1919968; active = well fitted curve in the direction sought with a large enough effect in the repeat runs; an effect the other way counts as inactive or inconclusive; note: nearly all actives have a fitted effect of over 55% in size)
# Outline: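 HaCaT ARE reporter line, 1,500 cells/well; 5 h settle, 37 C/5% CO2; cpd in DMSO pinned; 23 h exposure; CellTiter-Fluor, 1 h; fluorescence.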
# [2] = Nuclear factor erythroid 2-related factor 2/antioxidant responsive element (Nrf2/ARE) small molecule agonists: luciferase reporter gene qHTS assay in human keratinocytes (AID 1919969); note: nearly all actives have a fitted effect of over 35% in size
# [3] = biological target: Gonadotropin-releasing hormone receptor (Homo sapiens) (UniProt P30968); experiment: Human gonadotropin-releasing hormone receptor (GnRHR) small molecule agonists, calcium flux assay in GnRHR-HEK293 cells (AID 1920063); note: nearly all actives have a fitted effect of over 35% in size
# Outline: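 GnRHR-HEK293, 1500 cells/well, 18 h 37 C/5% CO2; Ca dye 1 h 37 C; cpd pinned (DMSO), agonist mode; kinetic FL 480/540, 3 min, 1 s reads; 15 conc, n=3.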
# [4] = biological target: KiSS-1 receptor (Homo sapiens) (UniProt Q969F8); experiment: Human kisspeptin (KISS1R) small molecule agonists, calcium flux assay in KISS1R-HEK293 cells (AID 1920064; active = well fitted curve in the direction sought with a large enough effect in the repeat runs; an effect the other way counts as inactive or inconclusive)
# Outline: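 Stable human KISS1R HEK293 line; 18 h plating, 37 C/5% CO2; calcium dye 1 h 37 C; compound pin transfer; kinetic fluorescence Ex/Em 480/540, 3 min.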
# [5] = G protein-coupled receptor (GPCR) small molecule agonists, calcium flux assay: HEK293 wild type cell line counter screen (AID 1920065)
# Outline: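 Kinetic fluorescence at Ex/Em 480/540, recorded every second over 3 min, served as the read-out after compound addition. Each compound was tested at 15 concentrations in triplicate on cells pre-loaded with calcium dye for 1 h.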
# [6] = p53 small molecule agonists, cell-based qHTS assay with rat liver microsomes (AID 1963578)
# Outline: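 p53RE-bla cells were exposed to compounds together with rat liver microsomes (0.5 mg/mL final) and NADPH (0.5 mg/mL final) for 16 h at 37 C, then read by LiveBLAzer beta-lactamase fluorescence after 2 h at room temperature.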
# [7] = p53 small molecule agonists, cell-based qHTS assay with human liver microsomes: qHTS cell viability counter screen (AID 1963579); note: nearly all actives have a fitted effect of over 45% in size
# Outline: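 p53RE-bla cells (4,000/well) were pre-incubated 5 h at 37 C, then given compounds in DMSO plus human liver microsomes (0.5 mg/mL final) and NADPH (0.5 mg/mL final) for 16 h at 37 C. Viability was read by CellTiter-Glo luminescence.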
# [8] = p53 small molecule agonists, cell-based qHTS assay with rat liver microsomes: qHTS cell viability counter screen (AID 1963580); note: nearly all actives have a fitted effect of over 45% in size
# Outline: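 Viability is assessed in parallel with the p53 reporter read: HCT-116 p53RE-bla cells receive compounds plus rat microsomes and NADPH (0.5 mg/mL final apiece), incubate 16 h at 37 C, and then CellTiter-Glo luminescence is recorded.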
# [9] = p53 small molecule agonists, cell-based qHTS assay (AID 1963582; active = well fitted activation curve with a large enough effect in the signal ratio in the repeat runs, not every such curve was filed as active; the % refers to the signal ratio)
# Outline: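 Reporter line: p53RE-bla. Pre-incubation 5 h, 37 C, 5% CO2; compound (DMSO, pin tool) 16 h, 37 C; B/G FRET substrate 2 h RT; fluorescence intensity read.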
# [10] = biological target: 5-hydroxytryptamine receptor 2A (Homo sapiens) (UniProt P28223); experiment: 5-hydroxytryptamine receptor 2A (HTR2A) small molecule antagonists, cell-based qHTS assay (AID 1963586); note: nearly all actives have a fitted effect of over 45% in size; note: potency is the fitted concentration of half-maximal effect
# Outline: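 Antagonist-mode intracellular calcium assay: DOI (4 nM) added after 5 min compound pre-incubation at room temperature to dye-loaded HTR2A-CHO cells. Fluorescence followed for 3 min, sampled every second.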
# [11] = biological target: 5-hydroxytryptamine receptor 2A (Homo sapiens) (UniProt P28223); experiment: 5-hydroxytryptamine receptor 2A (HTR2A) small molecule agonists, cell-based qHTS assay (AID 1963587); note: nearly all actives have a fitted effect of over 30% in size; note: potency is the fitted concentration of half-maximal effect
# Outline: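 CHO cells stably expressing human HTR2A, plated 18 h, loaded with calcium dye 1 h at 37 C. Agonist mode: compounds added and intracellular calcium fluorescence recorded kinetically for 2 min at 1 sec intervals.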
# [12] = biological target: Muscarinic acetylcholine receptor M1 (Homo sapiens) (UniProt P11229); experiment: Cholinergic receptor muscarinic 1 (CHRM1) small molecule antagonists, cell-based qHTS assay (AID 1963588); note: nearly all actives have a fitted effect of over 40% in size; note: potency is the fitted concentration of half-maximal effect
# Outline: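 CHRM1-CHO calcium-flux assay, antagonist mode. Cells were seeded 18 h, dye-loaded 1 h at 37 C and given compound for 5 min at RT, then acetylcholine was added at 50nM. FDSS fluorescence was read 3 min; 15 concentrations, three runs.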
# [13] = biological target: Muscarinic acetylcholine receptor M1 (Homo sapiens) (UniProt P11229); experiment: Cholinergic receptor muscarinic 1 (CHRM1) small molecule agonists, cell-based qHTS assay (AID 1963589); note: nearly all actives have a fitted effect of over 35% in size
# Outline: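 Human M1 in stable CHO line; 18 h plating, 1 h dye load 37 C; cpd added (agonist mode); Ca2+ fluorescence kinetic read, 1 s intervals; 15 conc, 3 runs.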
# [14] = cAMP Responsive Elements (CRE) small molecule agonists, cell-based qHTS assay (AID 1963590)
# Outline: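 HEK 293T CRE-bla, 2,000 cells/well, 18 h preincubation 37 C/5% CO2; cpds (DMSO) pinned, 3 h; LiveBLAzer B/G FRET substrate, 2 h RT.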
# [15] = cAMP Responsive Elements (CRE) small molecule antagonists, cell-based qHTS assay (AID 1963591; active = well fitted inhibition curve with a large enough effect in the signal ratio in the repeat runs, not every such curve was filed as active; the % refers to the signal ratio)
# Outline: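 Beta-lactamase reporter read by FRET substrate (LiveBLAzer B/G) after 2 h at room temperature. CRE-bla HEK293T cells had received compound plus 0.25 uM (final) NKH477 for 3 h at 37 °C.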
# [16] = biological target: D(2) dopamine receptor (Homo sapiens) (UniProt P14416); experiment: Dopamine D2 receptor (DRD2) small molecule antagonists, cell-based qHTS assay (AID 1963595; active = well fitted inhibition curve with a large enough effect in the signal ratio in the repeat runs, with a control signal flat; the % refers to the signal ratio)
# Outline: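 Human DRD2 antagonist qHTS measuring cAMP by HTRF. The cells are exposed to compound for 10 min, then to NKH477 (200 nM) and quinpirole (12 nM) for 30 min at RT, with Ro20-1724 (0.1 mM) present throughout.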
# [17] = biological target: Beta-2 adrenergic receptor (Homo sapiens) (UniProt P07550); experiment: Adrenergic beta2 receptor (ADRB2) small molecule antagonists, cell-based qHTS assay (AID 1963592); note: series mostly up to about 92 µM; nearly all actives have a fitted effect of over 50% in size
# Outline: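 Cells (CHO, stable ADRB2 overexpression) incubated 18-20hr at 37C; compounds added from DMSO; agonist mix (1nM isoproterenol, 100uM IBMX, 25uM Ro-20-1724) added; 0.5hr RT; d2-cAMP and anti-cAMP-cryptate added; 1hr RT; 665/615 nm read.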
# [18] = biological target: D(2) dopamine receptor (Homo sapiens) (UniProt P14416); experiment: Dopamine D2 receptor (DRD2) small molecule agonists, cell-based qHTS assay (AID 1963594); note: nearly all actives have a fitted effect of over 35% in size
# Outline: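 HEK293 cells stably expressing human DRD2, pre-treated with PDE inhibitor Ro20-1724 (0.1 mM final) and compound 10 min at room temperature, then stimulated with NKH477 (200nM […]) for 30 min. cAMP read by HTRF (665/620 nm).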
# [19] = p53 small molecule agonists, cell-based qHTS assay: qHTS cell viability counter screen (AID 1963581); note: nearly all actives have a fitted effect of over 45% in size
# Outline: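 HCT-116 p53RE-bla cells, 4,000/well, plated 5 h before compound pin transfer; 16 h at 37 C; bla substrate 2 h RT; then CellTiter-Glo, 30 min RT, luminescence.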
# 5-hydroxytryptamine receptor 2A (Homo sapiens), sequence (P28223 whole entry, looked up): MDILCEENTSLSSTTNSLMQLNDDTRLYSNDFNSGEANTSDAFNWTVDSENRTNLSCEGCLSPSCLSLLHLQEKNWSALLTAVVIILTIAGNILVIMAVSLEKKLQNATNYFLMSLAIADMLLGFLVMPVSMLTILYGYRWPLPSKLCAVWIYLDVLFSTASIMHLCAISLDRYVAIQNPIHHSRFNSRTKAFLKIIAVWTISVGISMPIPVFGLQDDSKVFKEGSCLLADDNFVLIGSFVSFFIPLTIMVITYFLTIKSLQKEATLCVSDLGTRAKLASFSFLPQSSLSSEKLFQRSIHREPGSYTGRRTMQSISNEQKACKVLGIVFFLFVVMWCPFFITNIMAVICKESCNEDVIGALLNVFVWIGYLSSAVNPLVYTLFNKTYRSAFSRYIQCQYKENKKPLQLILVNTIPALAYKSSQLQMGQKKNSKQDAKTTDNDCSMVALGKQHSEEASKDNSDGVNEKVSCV
# KiSS-1 receptor (Homo sapiens), sequence (Q969F8 whole entry, looked up): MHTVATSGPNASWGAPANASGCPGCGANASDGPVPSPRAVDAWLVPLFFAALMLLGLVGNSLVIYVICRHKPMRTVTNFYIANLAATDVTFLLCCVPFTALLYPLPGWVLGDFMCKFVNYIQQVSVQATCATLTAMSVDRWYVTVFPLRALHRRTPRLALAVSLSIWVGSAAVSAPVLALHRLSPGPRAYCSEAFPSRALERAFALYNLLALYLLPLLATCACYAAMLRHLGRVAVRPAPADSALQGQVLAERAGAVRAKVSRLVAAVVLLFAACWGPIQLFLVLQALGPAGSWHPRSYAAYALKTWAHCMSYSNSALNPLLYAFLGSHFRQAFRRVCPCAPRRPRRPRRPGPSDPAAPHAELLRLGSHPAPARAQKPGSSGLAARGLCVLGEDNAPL
# D(2) dopamine receptor (Homo sapiens), sequence (P14416 whole entry, looked up): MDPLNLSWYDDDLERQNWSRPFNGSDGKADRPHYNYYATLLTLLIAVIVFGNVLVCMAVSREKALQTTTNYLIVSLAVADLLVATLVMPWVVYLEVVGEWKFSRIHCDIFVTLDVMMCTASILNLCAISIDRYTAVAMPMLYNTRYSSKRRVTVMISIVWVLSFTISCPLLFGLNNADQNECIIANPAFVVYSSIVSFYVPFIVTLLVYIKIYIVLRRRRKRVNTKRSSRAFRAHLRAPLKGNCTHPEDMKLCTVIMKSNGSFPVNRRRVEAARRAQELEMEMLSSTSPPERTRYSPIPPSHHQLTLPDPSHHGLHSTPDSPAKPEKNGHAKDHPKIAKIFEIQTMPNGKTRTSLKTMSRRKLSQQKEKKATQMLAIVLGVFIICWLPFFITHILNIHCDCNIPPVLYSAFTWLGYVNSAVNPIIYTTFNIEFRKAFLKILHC
# Muscarinic acetylcholine receptor M1 (Homo sapiens), sequence (P11229 whole entry, looked up): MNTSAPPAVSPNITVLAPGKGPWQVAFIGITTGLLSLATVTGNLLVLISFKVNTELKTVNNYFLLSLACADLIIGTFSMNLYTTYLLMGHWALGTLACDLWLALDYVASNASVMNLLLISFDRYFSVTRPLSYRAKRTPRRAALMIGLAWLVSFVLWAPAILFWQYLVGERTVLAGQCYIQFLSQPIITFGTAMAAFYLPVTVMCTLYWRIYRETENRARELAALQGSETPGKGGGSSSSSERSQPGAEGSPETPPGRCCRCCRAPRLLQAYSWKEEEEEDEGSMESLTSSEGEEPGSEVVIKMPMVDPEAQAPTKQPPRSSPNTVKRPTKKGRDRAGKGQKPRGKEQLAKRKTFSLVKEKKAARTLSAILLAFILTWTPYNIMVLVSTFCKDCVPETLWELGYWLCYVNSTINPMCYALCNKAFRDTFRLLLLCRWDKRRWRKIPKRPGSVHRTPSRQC
# Beta-2 adrenergic receptor (Homo sapiens), sequence (P07550 whole entry, looked up): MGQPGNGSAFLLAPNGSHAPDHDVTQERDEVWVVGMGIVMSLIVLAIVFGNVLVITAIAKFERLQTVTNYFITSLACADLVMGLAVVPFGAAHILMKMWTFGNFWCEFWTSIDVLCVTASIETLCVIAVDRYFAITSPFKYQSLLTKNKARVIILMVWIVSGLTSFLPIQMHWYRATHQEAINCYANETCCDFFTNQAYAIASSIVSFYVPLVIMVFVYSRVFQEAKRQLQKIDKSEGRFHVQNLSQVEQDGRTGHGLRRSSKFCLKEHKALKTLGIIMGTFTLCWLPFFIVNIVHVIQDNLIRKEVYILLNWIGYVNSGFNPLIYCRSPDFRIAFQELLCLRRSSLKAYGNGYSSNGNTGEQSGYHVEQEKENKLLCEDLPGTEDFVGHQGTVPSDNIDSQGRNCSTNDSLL
# Gonadotropin-releasing hormone receptor (Homo sapiens), sequence (P30968 whole entry, looked up): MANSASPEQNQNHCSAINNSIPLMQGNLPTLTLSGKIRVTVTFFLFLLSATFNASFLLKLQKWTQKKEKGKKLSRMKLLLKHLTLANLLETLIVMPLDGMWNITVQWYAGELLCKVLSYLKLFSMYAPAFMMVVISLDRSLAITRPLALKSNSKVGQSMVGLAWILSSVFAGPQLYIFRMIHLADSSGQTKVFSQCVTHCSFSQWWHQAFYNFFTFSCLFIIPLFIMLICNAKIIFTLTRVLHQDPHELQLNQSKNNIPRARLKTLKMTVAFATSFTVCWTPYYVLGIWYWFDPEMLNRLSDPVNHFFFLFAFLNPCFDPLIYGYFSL
SMILES,Potency [1],Potency [2],Potency [3],outcome [4],outcome [5],Potency [6],Potency [7],Potency [8],Potency [9],Potency [10],Potency [11],Potency [12],Potency [13],Potency [14],Potency [15],Potency [16],Potency [17],Potency [18],Potency [19]
Oc1ccc(C2CNCCc3c2cc(O)c(O)c3Cl)cc1 (stereo unspecified),inactive,inactive,inactive,inactive,inactive,inactive,inactive,inactive,inactive,259 nM (active),151 nM (active),inactive,inactive,inactive,inactive,inactive,,,
COc1ccc2c(c1OC)C(=O)O[C@@H]2[C@H]1c2c(cc3c(c2OC)OCO3)CCN1C,inactive,inactive,inactive,inactive,inactive,inactive,inactive,inactive,,,,,,inactive,inactive,,inactive,inactive,
C1CCN(CN2CCCCC2)CC1,inactive,inactive,inactive,inactive,inactive,inactive,inactive,inactive,,inactive,inactive,inactive,inactive,inactive,,inactive,inactive,,
CCOc1ccccc1O[C@H](c1ccccc1)[C@H]1CNCCO1,inactive,inactive,inactive,inactive,inactive,inactive,inactive,,,,,,,inactive,,inactive,,,inactive
O=C(CCC1CCN(Cc2ccccc2)CC1)c1ccc2c(c1)NCCCC2,inactive,inactive,inactive,inactive,inactive,inactive,inactive,inactive,inactive,2590 nM (active),,3260 nM (active),,inactive,,,inactive,inactive,
CN1CCCC(n2nc(Cc3ccc(Cl)cc3)c3ccccc3c2=O)CC1 (stereo unspecified),inactive,inactive,inactive,inactive,inactive,inactive,inactive,inactive,inactive,460 nM (active),,,inactive,,,,,inactive,
CCN(CC)C(C)CN1c2ccccc2Sc2ccccc21 (stereo unspecified),inactive,inactive,inactive,inactive,inactive,inactive,inactive,inactive,inactive,,inactive,,inactive,inactive,inactive,inactive,inactive,inactive,
CCOC(=O)C(Br)c1ccccc1 (stereo unspecified),inactive,inactive,inactive,inactive,inactive,inactive,,inactive,inactive,inactive,inactive,inactive,inactive,inactive,,inactive,inactive,inactive,inactive
CC(C)(O)c1ccc(CNC(=O)c2cccnc2Oc2ccc(F)cc2)cc1,inactive,inactive,inactive,inactive,inactive,inactive,,inactive,,inactive,inactive,inactive,inactive,,,inactive,inactive,inactive,

# Reference: PubChem BioAssay (Tox21)
